In the library only some 15% were active in any assay of this set; here they are far more common.
HCV inhibitor: blocks hepatitis C virus; Potency, µM (highest dose often 41.8 µM), for inactives: at the top dose activity change, negative = inhibition, actives largely listed as inhibitors; AID 651820; Huh7.5.1 HCVcc-Cre infection, luciferase reporter, 44 h; 340,000 compounds, 3.4% hits; also: potency is read from the fitted curve at half-maximal effect; % is scaled to controls: 0 for no effect and ±100 for the full control effect
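Compounds are dispensed onto cells plated 4 h earlier at 1,000 per well, with HCVcc-Cre virus (about 0.5 moi) added next. Following 44 h of culture, luminescent signal is measured for 15 sec after 15 min with substrate at room temperature.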
HCMV inh: blocks human cytomegalovirus replication. 410,000 compounds, 4.5% hits. HFF cells, HCMV-luciferase reporter, 72 h; stronger effect = lower value. activity change, negative = inhibition, % at 57.5 µM; in the data active = activity change below about -60%; inconclusive = no clear call, values can overlap the other calls; inactive = above about -39%; also: % is scaled to controls: 0 for no effect and ±100 for the full control effect
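Two-dose cell screen: HFF monolayers treated with compounds and infected with luciferase-expressing HCMV at 1 PFU/cell, 72 h at 37C, then lysed for luciferase measurement.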
Pf growth 48h: inhibits P. falciparum growth in the first generation, 48 h; 310,000 compounds, 5.9% hits; Potency, µM (titrated, usually from 28.7 µM), without a hit: at the top dose activity change, negative = inhibition, most hits filed as inhibitors; P. falciparum luciferase growth in erythrocytes, 48 h; AID 504832; also: potency is read from the fitted curve at half-maximal effect; % is scaled to controls: 0 for no effect and ±100 for the full control effect
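Firefly luciferase activity from engineered P. falciparum reports growth; inhibitors lower the luminescent signal. Cultures contained 2% hematocrit erythrocytes at 0.1% final parasitemia.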
SARS PLP yeast: blocks SARS-CoV papain-like protease in a yeast assay; 330,000 compounds, 0.19% hits; Potency, µM (highest dose often 32.9 µM), inactives show at the highest dose activity, positive = growth rescue, usual class: activators; S. cerevisiae expressing SARS-CoV PLpro, growth rescue; calls by dose curve; also: potency is read from the fitted curve at half-maximal effect; 0% is about no effect; nearly all actives have a fitted effect of over 55% in size
Pf growth 96h: P. falciparum growth inhibition at 96 hours; P. falciparum luciferase reporter growth, 96 h; Potency, µM (top dose mostly 28.7 µM), for inactives: at the highest dose activity change, negative = inhibition, actives largely listed as inhibitors; 320,000 compounds, 6.9% hits; also: potency is read from the fitted curve at half-maximal effect; % is scaled to controls: 0 for no effect and ±100 for the full control effect
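P. falciparum expressing integrated firefly luciferase grown in erythrocytes (2% hematocrit, 0.05% parasitemia final) with compounds for 96 hours at 37 C, 5% CO2. Growth inhibition read as loss of luminescence after adding luciferase detection reagent.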
Sm TGR block: S. mansoni TGR enzyme inhibition. purified TGR, DTNB reduction, TNB absorbance 405 nm. Potency, µM (top dose mostly 114 µM), for inactives: at the top dose activity change, negative = inhibition, hits mostly inhibitors. 360,000 compounds, 3% hits. AID 485364; also: potency is read from the fitted curve at half-maximal effect; % is scaled to controls: 0 for no effect and ±100 for the full control effect; nearly all actives have a fitted effect of over 60% in size
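First, TGR (20 nM dispensed) and NADPH were mixed with compound. Second, a 15 min room-temperature incubation followed. Third, further NADPH and then DTNB were added to start the reaction. Finally, TNB absorbance was monitored kinetically.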
* = called active by the depositor; ? = inconclusive; . = no result given; + = active, no number. Unless noted, calls follow the shape of the dose curve; as a rule, active = well fitted curve in the direction sought with a large enough effect; inconclusive = small, poorly fitted or top-dose-only effect, or another doubt; inactive = no such curve, though single readings can be large; an effect the other way counts as inactive or inconclusive.

SMILES	HCV inhibitor	HCMV inh	Pf growth 48h	SARS PLP yeast	Pf growth 96h	Sm TGR block
CCOc1ccc2c(c1)c(=O)c(S(=O)(=O)c1ccc(CC)cc1)cn2C	-23%	?	-15%	20%	?	10%
Cc1ccc(S(=O)(=O)N2CCN(c3nc(C)nc4sc5c(c34)CCC(C)C5)CC2)cc1 (configuration not stated)	.	.	?	0%	7.4µM*	6%
CNC(=O)/C(=C\c1ccco1)NC(=O)c1ccco1	17%	-7	9.3µM*	2%	0%	?
CC(C)CN(C(=O)CN(C)C(=O)Cc1c(F)cccc1Cl)c1c(N)n(CC(C)C)c(=O)[nH]c1=O	.	-14	.	.	.	.
COCCCNC(=O)c1cnn(-c2ccccc2Cl)c1C1CCN(C(=O)OC(C)(C)C)CC1	.	+	.	.	.	3%
CCCCC(=O)Nc1ccc(C(=O)c2ccccc2)cc1	-14%	77	26%	-2%	32%	.
CC(NC(=O)c1ccc(F)cc1)C(c1cccs1)N1CCN(C)CC1 (configuration not stated)	-13%	29	-15%	-24%	1%	-2%
Cc1ccc2c(c1)C1CN(C)CCC1N2S(=O)(=O)c1cc(C(F)(F)F)ccc1Cl (configuration not stated)	?	-25	9.3µM*	-1%	-120%	-1%
CC(=O)Nc1ccc(N=Nc2ccccc2)cc1[N+](=O)[O-]	-24%	31	.	.	.	.
CCN(CC)C(=O)CSc1nnc(CNc2ccc(F)cc2)n1-c1ccccc1	3%	3	-27%	-6%	?	?
CNS(=O)(=O)/C=C/c1ccccc1	24%	-72*	34%	2%	19%	-3%
Cn1c(SCC(=O)Nc2ccc(N3CCOCC3)c(Cl)c2)nnc1C(O)c1ccccc1 (configuration not stated)	-4%	13	?	15%	21%	6%
CCOC(=O)Oc1c(OC)cc(C(=O)O[C@H]2C[C@H]3CN4CCc5c([nH]c6cc(OC)ccc56)[C@@H]4C[C@H]3[C@@H](C(=O)OC)[C@@H]2OC)cc1OC	.	.	1.6µM*	.	1.3µM*	.
CC(=O)Nc1ccc(S(=O)(=O)N2CCCc3ccccc32)cc1	13µM*	-8	-13%	2%	-23%	-27%
O=c1c2ccccc2nc(SCc2ccccc2)n1Cc1ccco1	?	-32	?	-4%	18%	28µM*
CCCCc1ccc(NC(=O)CSc2nc(=O)n3cc(C)ccc3n2)cc1	15%	-67*	?	-3%	-18%	7%
Cc1ccc(NC(=O)c2cc(S(=O)(=O)N3CCc4ccccc43)cn2C)c(Cl)c1	.	-61*	.	.	.	-9%
CCCC1=Nc2cc(C(=O)N3CCCC3)ccc2Sc2ccc(C)cc21	-22%	-6	12µM*	19%	6%	-2%
Cc1cc(F)ccc1N1CCC(N2CCN(CCC(C)C)C(CCO)C2)CC1 (configuration not stated)	10µM*	37	?	-2%	1%	2%
Cc1ccc(-c2cc(C(=O)NCc3ccco3)c3ccccc3n2)o1	?	-28	-17%	-8%	10%	18µM*
C=CCc1cccc(/C=N/NC(=O)CCC(=O)Nc2ccc(F)cc2)c1O	?	-84*	-2%	22%	?	2%
CCCCCCCCCCOC(=O)Cn1c(COc2ccccc2OC)[n+](C)c2ccccc21	14µM*	?	1.7µM*	-13%	?	-19%
CCc1ccc(C(C)(O)C(CN2CCOCC2)c2ccccc2)cc1 (configuration not stated)	0%	-38	?	1%	203%	0%
Cc1ccc(CCNC(=O)CN2C(=O)COc3ccc(S(=O)(=O)N4CCC(C)CC4)cc32)cc1	?	?	?	4%	28%	-1%
Cc1ccc2cc3cc(C(=O)NCc4ccc5c(c4)OCO5)oc3nc2c1	-11%	20	0%	1%	3.7µM*	-2%
SMILES	HCV inhibitor	HCMV inh	Pf growth 48h	SARS PLP yeast	Pf growth 96h	Sm TGR block
CN1CCN(C(=O)CCCN2C(=O)/C(=C/c3ccccc3)SC2=S)CC1	-10%	-94*	?	1%	?	-7%
CCN(CC(=O)Nc1cccc(S(=O)(=O)N2CCCC2)c1)CC(=O)Nc1ccccc1OC	?	-36	?	0%	9.3µM*	-6%
Cc1nc(N)sc1-c1csc(Nc2ccccc2)n1	-7%	50	10%	-2%	3%	-13%
CN(C1(C)CCS(=O)(=O)C1)S(=O)(=O)c1ccc2ccccc2c1 (configuration not stated)	13%	-7	0%	1%	3%	-1%
CCc1ccc(N/C(N)=N/c2nc(CSc3ccccn3)cc(=O)[nH]2)cc1	?	-85*	?	0%	?	6%
COc1ccccc1NC(=O)c1ccccc1NS(=O)(=O)c1cccs1	10%	5	?	-1%	-7%	0%
O=C(Nc1nc2ccccc2[nH]1)C1CC(=O)N(c2ccc3c(c2)OCCO3)C1 (configuration not stated)	-3%	5	6%	-2%	8.3µM*	-4%
O=C(Cc1ccccc1)NC1CCN(Cc2ccccc2)CC1	-21%	-62*	2%	-2%	-18%	56%
S=c1[nH]c2ccccc2n1CCOc1ccccc1	-11%	-4	?	2%	?	0%
CN=c1scc(-c2ccc(F)cc2)n1/N=C/c1ccc(O)c(O)c1	2.2µM*	-67*	-52%	-25%	?	11µM*
CC(=O)N1CCc2cc(S(=O)(=O)C(C)CC(=O)NCc3ccc(C)o3)ccc21 (configuration not stated)	7%	4	-21%	21%	9%	?
CCN1CCN(CC(=O)Nc2cc(S(=O)(=O)N3CCCCC3)ccc2Cl)CC1	-10%	7	.	-18%	.	.
Cc1ccc(OC(=O)CSc2nnc(-c3ccc4c(c3)OCO4)o2)c(C)c1	.	-7	.	.	.	-2%
CCc1ccccc1NC(=O)CN1CCN(C(=O)CCC(=O)N2CCC(c3ccccc3)=N2)CC1	?	-1	?	-7%	?	-3%
CCCN1C(=O)c2ccccc2NC1c1ccc(OC)cc1OC (configuration not stated)	-26%	53	?	28%	.	0%
CN(C)CCCNC(=O)c1cc(Br)ccc1Cl	7%	8	.	1%	9.3µM*	0%
COC(=O)c1sccc1N/N=C/c1cccc(Oc2ccccc2)c1	-8%	-15	205%	3%	18%	-22%
O=C1C(Cl)=C(NC2CCCCC2)C(=O)N1c1ccc(Cl)cc1	8%	84	?	-4%	9.3µM*	4%
CN(C)NC(=O)c1ccc([N+](=O)[O-])s1	-3%	-13	10µM*	-1%	12µM*	-17%

High-throughput results from PubChem.
